Laboratory results as given in the supplement of paper PMC11732987, “Enantioselective OTUD7B fragment discovery through chemoproteomics screening and high-throughput optimisation” (Communications Chemistry, 2025).

Columns and labels:
Test in all cases: log2 ratio of Biotin-Ahx-Ub-VS probe labelling (fragment/DMSO); higher = less target engagement (more negative = stronger competition), active = hit call of the paper (q ≤ 0.05, log2 ratio ≤ -1)
Conditions in all cases: compound concentration: 200 uM; treatment time: 3 h
[1] = target: USP34 (UniProt Q70CQ2)
USP34, sequence (Q70CQ2 whole entry, the tested form may be a part): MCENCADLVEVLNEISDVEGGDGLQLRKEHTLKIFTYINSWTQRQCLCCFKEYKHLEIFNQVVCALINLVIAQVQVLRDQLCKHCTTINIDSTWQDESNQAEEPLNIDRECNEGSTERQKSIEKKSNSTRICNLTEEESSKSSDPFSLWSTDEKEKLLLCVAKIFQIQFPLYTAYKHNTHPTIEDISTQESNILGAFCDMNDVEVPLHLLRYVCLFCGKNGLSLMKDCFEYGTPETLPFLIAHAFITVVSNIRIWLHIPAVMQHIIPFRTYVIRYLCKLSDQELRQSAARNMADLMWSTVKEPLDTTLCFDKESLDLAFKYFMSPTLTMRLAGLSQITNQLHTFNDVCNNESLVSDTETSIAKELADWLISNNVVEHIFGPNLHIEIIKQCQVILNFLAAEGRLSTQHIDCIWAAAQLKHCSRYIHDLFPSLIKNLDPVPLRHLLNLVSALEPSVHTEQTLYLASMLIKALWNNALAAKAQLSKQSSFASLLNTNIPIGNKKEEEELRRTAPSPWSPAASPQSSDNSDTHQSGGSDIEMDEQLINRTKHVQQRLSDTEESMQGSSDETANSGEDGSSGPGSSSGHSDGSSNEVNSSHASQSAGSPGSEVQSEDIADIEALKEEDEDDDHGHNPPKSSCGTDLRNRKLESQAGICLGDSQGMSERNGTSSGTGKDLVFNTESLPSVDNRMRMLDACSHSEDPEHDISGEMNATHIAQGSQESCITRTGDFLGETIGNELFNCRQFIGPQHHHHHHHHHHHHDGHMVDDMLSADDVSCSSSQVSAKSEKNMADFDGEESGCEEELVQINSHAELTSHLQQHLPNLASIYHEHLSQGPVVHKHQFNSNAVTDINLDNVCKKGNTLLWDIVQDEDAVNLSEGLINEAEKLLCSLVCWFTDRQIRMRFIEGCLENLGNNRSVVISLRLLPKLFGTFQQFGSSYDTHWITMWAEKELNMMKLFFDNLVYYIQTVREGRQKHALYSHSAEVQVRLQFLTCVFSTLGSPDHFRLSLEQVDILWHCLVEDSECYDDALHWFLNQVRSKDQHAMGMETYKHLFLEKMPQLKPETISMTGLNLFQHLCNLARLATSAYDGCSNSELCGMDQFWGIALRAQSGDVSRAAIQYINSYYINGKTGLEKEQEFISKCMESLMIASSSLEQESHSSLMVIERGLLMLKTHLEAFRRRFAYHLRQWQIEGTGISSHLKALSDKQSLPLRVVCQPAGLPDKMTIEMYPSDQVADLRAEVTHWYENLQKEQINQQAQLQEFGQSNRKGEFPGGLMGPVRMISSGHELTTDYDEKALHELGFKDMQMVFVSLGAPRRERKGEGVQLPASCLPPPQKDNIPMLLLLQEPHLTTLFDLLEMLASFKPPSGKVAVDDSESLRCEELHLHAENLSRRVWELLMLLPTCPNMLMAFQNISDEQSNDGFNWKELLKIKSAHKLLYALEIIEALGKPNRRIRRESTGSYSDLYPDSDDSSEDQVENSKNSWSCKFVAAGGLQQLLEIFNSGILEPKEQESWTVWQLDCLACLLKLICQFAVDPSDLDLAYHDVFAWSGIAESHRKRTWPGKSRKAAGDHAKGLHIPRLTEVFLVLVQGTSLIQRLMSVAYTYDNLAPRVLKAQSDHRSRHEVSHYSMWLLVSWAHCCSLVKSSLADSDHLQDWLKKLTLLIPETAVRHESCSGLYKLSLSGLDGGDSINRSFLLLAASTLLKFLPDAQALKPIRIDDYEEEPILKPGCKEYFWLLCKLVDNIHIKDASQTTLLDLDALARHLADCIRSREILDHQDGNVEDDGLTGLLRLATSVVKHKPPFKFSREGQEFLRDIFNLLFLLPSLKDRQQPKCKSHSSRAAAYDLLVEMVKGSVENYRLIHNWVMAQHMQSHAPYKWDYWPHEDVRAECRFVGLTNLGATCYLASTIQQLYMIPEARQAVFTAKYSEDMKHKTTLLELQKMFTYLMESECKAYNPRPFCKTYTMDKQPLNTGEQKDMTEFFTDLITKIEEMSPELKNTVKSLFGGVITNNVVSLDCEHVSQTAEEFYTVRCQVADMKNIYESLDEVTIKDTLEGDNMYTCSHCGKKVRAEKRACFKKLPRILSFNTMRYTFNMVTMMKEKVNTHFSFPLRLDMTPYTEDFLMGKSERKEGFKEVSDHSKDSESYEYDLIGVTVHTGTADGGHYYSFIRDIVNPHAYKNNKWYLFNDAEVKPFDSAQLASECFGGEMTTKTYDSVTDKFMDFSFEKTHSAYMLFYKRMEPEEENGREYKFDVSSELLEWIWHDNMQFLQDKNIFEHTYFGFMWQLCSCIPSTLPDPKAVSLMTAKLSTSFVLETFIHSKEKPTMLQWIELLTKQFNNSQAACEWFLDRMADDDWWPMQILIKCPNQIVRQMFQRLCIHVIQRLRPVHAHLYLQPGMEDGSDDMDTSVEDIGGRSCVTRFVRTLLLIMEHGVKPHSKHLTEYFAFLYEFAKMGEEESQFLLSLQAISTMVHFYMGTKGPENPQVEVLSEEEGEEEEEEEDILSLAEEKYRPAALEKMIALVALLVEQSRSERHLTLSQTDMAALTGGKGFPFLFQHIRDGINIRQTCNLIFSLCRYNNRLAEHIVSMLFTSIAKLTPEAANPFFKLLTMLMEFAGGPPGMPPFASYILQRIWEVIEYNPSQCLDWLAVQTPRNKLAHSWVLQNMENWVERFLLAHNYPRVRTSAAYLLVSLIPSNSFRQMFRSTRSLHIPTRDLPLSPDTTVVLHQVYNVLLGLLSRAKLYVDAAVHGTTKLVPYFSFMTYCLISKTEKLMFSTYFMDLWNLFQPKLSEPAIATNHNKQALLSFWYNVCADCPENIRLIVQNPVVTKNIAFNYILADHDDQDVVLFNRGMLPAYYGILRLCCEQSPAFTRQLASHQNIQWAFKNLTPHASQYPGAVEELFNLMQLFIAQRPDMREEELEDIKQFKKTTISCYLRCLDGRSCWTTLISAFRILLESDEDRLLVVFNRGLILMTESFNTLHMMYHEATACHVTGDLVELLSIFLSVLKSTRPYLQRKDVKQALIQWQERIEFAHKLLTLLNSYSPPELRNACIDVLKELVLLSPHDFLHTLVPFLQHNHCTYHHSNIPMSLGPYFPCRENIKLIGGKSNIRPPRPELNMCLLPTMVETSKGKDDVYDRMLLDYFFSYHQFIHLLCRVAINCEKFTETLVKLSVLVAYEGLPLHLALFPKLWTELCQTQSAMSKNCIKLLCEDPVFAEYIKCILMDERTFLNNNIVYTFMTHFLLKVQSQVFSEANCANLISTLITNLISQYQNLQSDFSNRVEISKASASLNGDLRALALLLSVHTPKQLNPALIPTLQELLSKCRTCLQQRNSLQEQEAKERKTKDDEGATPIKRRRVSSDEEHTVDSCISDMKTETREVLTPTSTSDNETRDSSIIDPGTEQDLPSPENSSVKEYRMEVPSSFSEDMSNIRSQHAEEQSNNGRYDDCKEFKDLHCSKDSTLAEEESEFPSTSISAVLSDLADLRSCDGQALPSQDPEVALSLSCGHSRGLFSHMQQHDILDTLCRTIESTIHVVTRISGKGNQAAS
Procedure, shortened: (§1)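 Average log2 ratios of fragment over vehicle were obtained by unpaired t-test from global-median-normalised Spectronaut label-free quantities. Proteins with ≥2 unique peptides were included. HEK293T lysate (495 µg per sample) was treated in triplicate with fragment at 200 µM or vehicle for 3 h, then with Biotin-Ahx-Ub-VS at 0.5 µM final for 1 h, and labelled DUBs were NeutrAvidin-enriched and run by diaPASEF LC-MS/MS.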

[2] = target: T1, USP36 (UniProt Q9P275)
T1 sequence (whole entry): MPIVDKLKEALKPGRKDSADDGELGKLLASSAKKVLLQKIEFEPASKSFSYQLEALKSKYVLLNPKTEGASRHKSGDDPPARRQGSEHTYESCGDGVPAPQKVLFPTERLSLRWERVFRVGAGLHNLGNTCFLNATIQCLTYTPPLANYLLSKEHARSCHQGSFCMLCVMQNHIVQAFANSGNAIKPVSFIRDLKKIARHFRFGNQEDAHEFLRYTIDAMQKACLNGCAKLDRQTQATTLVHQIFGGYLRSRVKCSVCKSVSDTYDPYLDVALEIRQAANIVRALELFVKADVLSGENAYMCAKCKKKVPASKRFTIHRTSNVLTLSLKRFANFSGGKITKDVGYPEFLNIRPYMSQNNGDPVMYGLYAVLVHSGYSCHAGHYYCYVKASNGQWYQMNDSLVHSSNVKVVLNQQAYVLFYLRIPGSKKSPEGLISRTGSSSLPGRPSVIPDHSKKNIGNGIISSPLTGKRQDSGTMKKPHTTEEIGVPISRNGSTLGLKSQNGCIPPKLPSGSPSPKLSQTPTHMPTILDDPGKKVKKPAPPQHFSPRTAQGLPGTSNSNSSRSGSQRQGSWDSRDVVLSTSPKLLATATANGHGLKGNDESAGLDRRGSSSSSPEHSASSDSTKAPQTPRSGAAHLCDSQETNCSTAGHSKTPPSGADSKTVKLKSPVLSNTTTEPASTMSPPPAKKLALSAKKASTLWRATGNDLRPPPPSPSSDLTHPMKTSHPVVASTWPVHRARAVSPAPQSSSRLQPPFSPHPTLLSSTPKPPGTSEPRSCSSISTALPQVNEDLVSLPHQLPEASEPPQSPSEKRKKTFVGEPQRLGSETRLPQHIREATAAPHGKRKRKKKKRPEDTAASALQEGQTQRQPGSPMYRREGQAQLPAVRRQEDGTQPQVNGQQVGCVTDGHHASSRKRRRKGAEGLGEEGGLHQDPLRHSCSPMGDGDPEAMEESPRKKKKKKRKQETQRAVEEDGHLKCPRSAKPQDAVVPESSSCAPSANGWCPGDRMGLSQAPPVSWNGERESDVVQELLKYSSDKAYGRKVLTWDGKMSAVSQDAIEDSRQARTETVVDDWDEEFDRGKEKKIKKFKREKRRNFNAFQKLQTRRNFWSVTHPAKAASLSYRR
Procedure, shortened: as §1

[3] = target: T2, USP38 (UniProt Q8NB14)
T2 sequence (whole entry): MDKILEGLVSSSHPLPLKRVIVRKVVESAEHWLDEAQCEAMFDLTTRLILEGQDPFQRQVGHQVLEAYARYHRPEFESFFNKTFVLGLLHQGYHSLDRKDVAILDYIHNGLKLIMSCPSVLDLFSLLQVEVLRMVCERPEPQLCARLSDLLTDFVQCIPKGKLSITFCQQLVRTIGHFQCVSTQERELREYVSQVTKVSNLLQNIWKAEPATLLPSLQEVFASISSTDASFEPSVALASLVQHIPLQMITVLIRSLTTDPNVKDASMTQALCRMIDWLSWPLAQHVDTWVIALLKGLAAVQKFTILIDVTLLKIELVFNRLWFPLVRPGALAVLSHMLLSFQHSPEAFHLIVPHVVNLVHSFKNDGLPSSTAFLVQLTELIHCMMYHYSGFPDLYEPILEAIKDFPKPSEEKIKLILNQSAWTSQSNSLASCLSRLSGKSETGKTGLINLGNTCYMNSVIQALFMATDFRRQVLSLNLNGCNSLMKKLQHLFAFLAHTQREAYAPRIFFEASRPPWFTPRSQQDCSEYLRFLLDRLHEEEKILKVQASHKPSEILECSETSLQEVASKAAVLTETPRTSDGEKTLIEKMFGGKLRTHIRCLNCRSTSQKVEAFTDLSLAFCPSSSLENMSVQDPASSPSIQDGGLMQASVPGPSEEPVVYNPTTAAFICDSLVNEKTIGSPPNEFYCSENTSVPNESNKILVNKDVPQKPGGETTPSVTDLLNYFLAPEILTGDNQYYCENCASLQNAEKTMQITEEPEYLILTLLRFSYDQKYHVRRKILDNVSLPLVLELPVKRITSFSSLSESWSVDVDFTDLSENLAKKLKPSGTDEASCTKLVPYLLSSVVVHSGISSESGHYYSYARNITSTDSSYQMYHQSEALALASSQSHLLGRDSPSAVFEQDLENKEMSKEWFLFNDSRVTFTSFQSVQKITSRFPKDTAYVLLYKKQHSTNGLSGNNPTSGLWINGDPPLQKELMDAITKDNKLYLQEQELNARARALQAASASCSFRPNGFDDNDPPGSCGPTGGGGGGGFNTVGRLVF
Procedure, shortened: as §1

[4] = target: T3, USP39 (UniProt Q53GS9)
T3 sequence (whole entry): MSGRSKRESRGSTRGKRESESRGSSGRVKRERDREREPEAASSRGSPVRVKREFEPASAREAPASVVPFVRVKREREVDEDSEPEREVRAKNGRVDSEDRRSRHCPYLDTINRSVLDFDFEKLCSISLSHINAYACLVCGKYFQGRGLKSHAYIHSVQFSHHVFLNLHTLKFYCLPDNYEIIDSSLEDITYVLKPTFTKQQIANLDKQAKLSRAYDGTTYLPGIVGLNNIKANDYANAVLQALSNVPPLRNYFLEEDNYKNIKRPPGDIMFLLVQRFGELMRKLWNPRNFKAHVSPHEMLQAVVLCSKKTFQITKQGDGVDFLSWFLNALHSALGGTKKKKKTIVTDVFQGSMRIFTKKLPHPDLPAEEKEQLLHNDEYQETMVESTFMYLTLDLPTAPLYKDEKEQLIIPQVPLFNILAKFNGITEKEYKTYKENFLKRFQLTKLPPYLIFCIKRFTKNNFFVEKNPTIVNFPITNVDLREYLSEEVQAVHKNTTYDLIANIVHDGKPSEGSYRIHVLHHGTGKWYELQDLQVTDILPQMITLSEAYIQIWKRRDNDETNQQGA
Procedure, shortened: as §1

[5] = target: T4, USP4 (UniProt Q13107)
T4 sequence (whole entry): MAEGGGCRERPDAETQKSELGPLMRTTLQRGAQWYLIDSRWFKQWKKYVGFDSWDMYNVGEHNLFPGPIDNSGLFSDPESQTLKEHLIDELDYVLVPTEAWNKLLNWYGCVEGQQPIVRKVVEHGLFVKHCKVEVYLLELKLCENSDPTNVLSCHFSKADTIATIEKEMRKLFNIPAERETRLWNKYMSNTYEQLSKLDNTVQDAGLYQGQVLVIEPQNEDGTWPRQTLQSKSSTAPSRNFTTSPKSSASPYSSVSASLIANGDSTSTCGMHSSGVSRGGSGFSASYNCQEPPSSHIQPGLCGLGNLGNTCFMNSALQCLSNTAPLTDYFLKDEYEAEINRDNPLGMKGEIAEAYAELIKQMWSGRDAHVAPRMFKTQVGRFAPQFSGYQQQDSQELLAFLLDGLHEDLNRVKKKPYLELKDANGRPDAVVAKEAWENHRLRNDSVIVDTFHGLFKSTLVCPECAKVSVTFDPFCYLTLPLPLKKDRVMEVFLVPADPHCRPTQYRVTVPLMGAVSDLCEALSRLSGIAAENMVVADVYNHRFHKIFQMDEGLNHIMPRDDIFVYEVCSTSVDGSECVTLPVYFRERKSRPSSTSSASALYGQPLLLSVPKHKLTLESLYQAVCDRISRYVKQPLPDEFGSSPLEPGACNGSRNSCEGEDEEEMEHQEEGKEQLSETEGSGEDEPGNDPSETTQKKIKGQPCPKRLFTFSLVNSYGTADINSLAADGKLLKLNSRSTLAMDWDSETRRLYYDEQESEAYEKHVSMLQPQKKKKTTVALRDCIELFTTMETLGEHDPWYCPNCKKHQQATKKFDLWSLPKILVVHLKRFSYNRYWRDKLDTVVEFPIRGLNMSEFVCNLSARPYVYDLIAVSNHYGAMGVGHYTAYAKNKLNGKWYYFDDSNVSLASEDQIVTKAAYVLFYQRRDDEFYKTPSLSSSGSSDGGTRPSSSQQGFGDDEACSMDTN
Procedure, shortened: as §1

Measured: log2 ratio of Biotin-Ahx-Ub-VS probe labelling

CCN(C(=O)CCl)C1CCCCC1
inactive: [1] -0.106 | [2] -0.191 | [3] 0.143 | [4] 0.059 | [5] 0.182
